From PubChem BioAssay
Many of the other results were omitted from the sample, so hits are more common in it than they were.
nsP2pro primary = CHIKV nsP2 protease inhibition, primary qHTS | Q8JUX6 | FRET peptide cleavage, nsP2pro, fluorescence 1 h | Potency, µM (highest dose often 24.9 µM), inactives show top-dose activity change, negative = inhibition, usual class: inhibitors | 31,000 compounds, 1.1% hits | AID 1964107; note: nearly all actives have a fitted effect of over 60% in size
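Enzyme 150 nM, substrate 2.5 uM (both final); Tris-HCl 10 mM pH 8.0 + 0.01% Tween 20; cpd up to 25 uM, 7 pts; 15 min preinc., 1 h RT; fluorescence ex 525/em 598.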
CHIKV nsP2 cell = cell-based CHIKV nsP2 protease inhibition, secondary. cell-based CHIKV nsP2 protease reporter assay. Potency, µM (doses to about 51.1 µM), for inactives: at the top dose activity change, negative = inhibition, hits mostly inhibitors. AID 1964100. shares compounds with nsP2pro primary. 450 compounds, 10% hits; note: nearly all actives have a fitted effect of over 70% in size
CHIKV NSP2 FL = selectivity test for CHIKV nsP2 protease inhibitors: full-length NSP2; shares compounds with nsP2pro primary; Potency, µM (series often up to 50.7 µM), inactives show at the top dose activity change, negative = inhibition, usual class: inhibitors; AID 1964101; Full-length CHIKV NSP2 protease enzymatic counterscreen; 410 compounds, 39% hits; note: nearly all actives have a fitted effect of over 65% in size
Furin counter = inhibits human furin in a CHIKV nsP2 protease selectivity counterscreen; shares compounds with nsP2pro primary; Recombinant human furin enzymatic counterscreen, fluorogenic substrate; Potency, µM (series often up to 50.6 µM), for inactives: at the top dose activity change, negative = inhibition, hits mostly inhibitors; 410 compounds, 6% hits
NS23 peptide cs = blocks CHIKV nsP2 protease cleavage of endogenous NS2/3 peptide. shares compounds with nsP2pro primary. Purified CHIKV nsP2 protease, endogenous NS2/3 peptide cleavage. Potency, µM (top dose mostly 51 µM), inactives show top-dose activity change, negative = inhibition, most hits filed as inhibitors. 410 compounds, 34% hits; note: nearly all actives have a fitted effect of over 55% in size
Papain cs = inhibits papain in a CHIKV nsP2 protease selectivity counterscreen; shares compounds with nsP2pro primary; purified papain protease activity, enzymatic inhibition; Potency, µM (titrated, usually from 51 µM), for inactives: at the top dose activity change, negative = inhibition, actives largely listed as inhibitors; 410 compounds, 5% hits
Target sequence (P00784 whole entry, looked up): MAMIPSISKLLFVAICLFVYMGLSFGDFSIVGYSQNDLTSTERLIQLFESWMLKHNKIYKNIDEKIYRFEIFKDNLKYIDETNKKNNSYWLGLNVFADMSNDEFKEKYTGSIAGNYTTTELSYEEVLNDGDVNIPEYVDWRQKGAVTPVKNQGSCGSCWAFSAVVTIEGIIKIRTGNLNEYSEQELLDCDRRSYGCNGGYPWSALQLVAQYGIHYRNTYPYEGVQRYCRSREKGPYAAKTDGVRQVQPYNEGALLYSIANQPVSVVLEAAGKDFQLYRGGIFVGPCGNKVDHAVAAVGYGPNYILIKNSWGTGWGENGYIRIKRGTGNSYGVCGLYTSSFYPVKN
nsP2pro conf qHTS = CHIKV nsP2 protease inhibition, confirmatory qHTS | Potency, µM (top dose mostly 25.5 µM), for the others: top-dose activity change, negative = inhibition, hits mostly inhibitors | shares compounds with nsP2pro primary | CHIKV nsP2 protease enzymatic activity, qHTS | 410 compounds, 43% hits | AID 1964105; note: nearly all actives have a fitted effect of over 75% in size
HCV NS3 4A cs = selectivity counter-screen for CHIKV nsP2 protease inhibitors: HCV NS3/4A; shares compounds with nsP2pro primary; HCV NS3/4A protease biochemical counterscreen; Potency, µM (highest dose often 50.9 µM), hits mostly inhibitors; 410 compounds, 20% hits; AID 1964106; note: nearly all actives have a fitted effect of over 55% in size
The depositor's hits bear a star; i = inactive; ? = inconclusive; ! = repeats disagree; [ ] = another dose, or the depositor's remark. Calls come from the whole dose curve. % is set by controls: 0 for no effect and ±100 for the full control effect; potency is the fitted concentration of half-maximal effect.

SMILES	nsP2pro primary	others
CCCOc1ccc(C(=O)N(Cc2ccc(Cl)cc2)Cc2ccco2)cc1	-14%
Cc1noc(C2CC3(CCN(C(=O)CCc4c[nH]c5ccccc45)CC3)CN2C)n1 (centres undefined)	-8%
COC(=O)CCC(NC(=O)C(CC(=O)OC)NC(=O)OCc1ccccc1)C(=O)NC(C(=O)NC(CC(=O)OC)C(=O)CF)C(C)C (centres undefined)	-11%
Cc1noc([C@@H]2CN(C(=O)c3cc(C4CC4)[nH]n3)C[C@H]2C(N)=O)n1	-14%
C[C@@H]1C(=O)OC2[C@H](O)[C@]34[C@H]5C[C@@H](C(C)(C)C)[C@]36[C@@H](OC(=O)[C@@H]6O)O[C@@]4(C(=O)O5)[C@]21O (some centres undefined)	-11%
Cc1ccc(S(=O)(=O)Nc2cnccc2C(=O)Nc2ccc(S(=O)(=O)Nc3nccs3)cc2)cc1	i
NC(=O)N/N=C/c1ccc([N+](=O)[O-])o1	-26%
CCC(C)C(N)C1=NC(C(=O)N[C@@H](CC(C)C)C(=O)N[C@H](CCC(=O)O)C(=O)N[C@H](C(=O)N[C@H]2CCCCNC(=O)[C@H](CC(N)=O)NC(=O)[C@@H](CC(=O)O)NC(=O)[C@H](Cc3cnc[nH]3)NC(=O)[C@@H](Cc3ccccc3)NC(=O)[C@H]([C@@H](C)CC)NC(=O)[C@@H](CCCN)NC2=O)[C@@H](C)CC)CS1 (some centres undefined)	0.22µM*!	CHIKV nsP2 cell=12%[17.6 µM];CHIKV NSP2 FL=0.14µM*;Furin counter=8µM*;NS23 peptide cs=1.1µM*;Papain cs=3.2µM*;nsP2pro conf qHTS=0.22µM*;HCV NS3 4A cs=8µM*
O=C(O)CC(O)C(=O)O (centres undefined)	-18%
Cc1nn(-c2ccc(C(C)C)cc2)c(C)c1[C@@H]1C=C[C@@H](NC(=O)NC(C)C)C1	8%[39.2 µM]
CC1=CCC(O)C2(C)CCC3C(C)C(=O)OC3C12 (centres undefined)	-1%
COc1ccc(-c2nc3ccccc3s2)cc1OC	i
CCN1c2cc(C(=O)NCc3ccncc3)ccc2C(=O)N2CCCCC21 (centres undefined)	i
O=C(Nc1ccc(Cl)c([N+](=O)[O-])c1)Nc1nnc(C2CCCCC2)s1	-2%
CC(=O)c1ccc(N2CCN(S(=O)(=O)c3ccc4c(c3)C(=O)OC4)CC2)cc1	-1%
COC(=O)[C@@]1(O)C=CC[C@@H]2[C@@]3(C)C[C@@H](c4ccoc4)OC(=O)[C@H]3CC[C@]21C	2.7µM*	CHIKV nsP2 cell=5%[33.5 µM];CHIKV NSP2 FL=-23%[33.5 µM];Furin counter=2%[33.5 µM];NS23 peptide cs=4%[33.5 µM];Papain cs=1%[33.5 µM];nsP2pro conf qHTS=?;HCV NS3 4A cs=i
Cc1ccc(-c2csc(NC(=O)c3ccncc3NS(=O)(=O)c3ccc(C)cc3)n2)cc1	i
Cc1ccccc1OC1=NS(=O)(=O)c2ccccc21	i
COC(=O)[C@H](Cc1ccc(OC)cc1)NC(=O)[C@H]1CN(S(=O)(=O)c2ccccc2)CCN1S(=O)(=O)c1ccccc1	2%
Cn1nc(CN2CCOCC2)c2c1CCN(S(=O)(=O)c1cccnc1)C2	-5%
COC(=O)N1CCCCC12Cc1ccccc1NC2=O (centres undefined)	-4%[39.2 µM]
Cc1ccc(S(=O)(=O)Nc2cc(C)ccc2C(=O)Nc2nc(-c3ccccc3)cs2)cc1	i
CN(Cc1ccccc1)C(=O)c1ccc(S(=O)(=O)Nc2ccccc2)cc1	-1%
CCn1cc(S(=O)(=O)N2CCOc3ccc(CN4CCCCCC4)cc3C2)cn1	0%
O=C(Nc1ccc(Cl)c(S(=O)(=O)N2CCOCC2)c1)c1ccc(S(=O)(=O)N2CCCCC2)cc1	-6%
SMILES	nsP2pro primary	others
CCOc1cc(C)c(CN2CCCC(O)(CN(C)C)C2)cc1C(C)C (centres undefined)	i
CCOC(=O)c1ccc(NC2SC(=O)N(Cc3cccc(C(=O)O)c3)C2=O)cc1 (centres undefined)	7.9µM*	CHIKV nsP2 cell=-6%
Cc1ccc(OCCn2c(CCNC(=O)c3c(F)cccc3F)nc3ccccc32)cc1	-28%
N#Cc1nc(-c2cccc3ccccc23)oc1NC1CNC1	i
OC[C@H]1O[C@H](O)[C@H](O)[C@@H](O)[C@@H]1O	-11%
CCNC(=O)N1CCCN(c2ccc(C(=O)NCCc3ccc(Cl)cc3Cl)cc2NC(=O)c2cccc(Cl)c2)CC1	0%
CN1CC(=O)N(C2CCCNCC2)Cc2c1ncnc2N1CCCC1CO (centres undefined)	-29%
O=C1OC(/C=C/c2ccccc2)=NC/1=C\c1cccnc1	8%
CS(=O)(=O)n1cc2c(n1)CN([C@H]1CO[C@H](c3cc(F)ccc3F)[C@@H](N)C1)C2	9%
CCOc1ccc(CCNC(=O)c2cc3ccccc3n2C)cc1OCC	i
Cc1cc(Nc2nn(-c3ccccc3)c(=O)c3ccccc23)n[nH]1	29%
Cc1cc(C)nc(NC(=S)N2CCN(c3nccc(C(F)(F)F)n3)CC2)c1	-16%
C=CCN1C[C@H](C(=O)N(CCCN(C)C)C(=O)NCC)C[C@@H]2c3cccc4[nH]cc(c34)C[C@H]21	?	CHIKV nsP2 cell=7%;CHIKV NSP2 FL=-8%;Furin counter=-2%;NS23 peptide cs=-8%;Papain cs=-8%;nsP2pro conf qHTS=29%;HCV NS3 4A cs=i
O=C(Nc1cccc(C(F)(F)F)c1)c1cc2nc(-c3ccco3)cc(C(F)(F)Cl)n2n1	-2%
C[C@@H]1[C@H]2[C@H](O[C@@H]3O[C@H](CO)[C@@H](O)[C@H](O)[C@H]3O)OC=C(C(=O)O)[C@H]2C[C@@H]1O	21%
O=C(C1CCc2nnc(-c3ccc(Cl)cc3Cl)n21)N1CCCC1 (centres undefined)	-7%
